PubChem BioAssay AID651951 (The Scripps Research Institute Molecular Screening Center, 2012)
Among all 2,400 compounds or so, about 1,100 (46%) were called active.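 Rule for the calls: active = inhibition above the run cutoff, the mean inhibition of all test compounds plus 3 SD (cut at about 49% in these data); inactive = the rest.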 The set was probably picked from earlier hits. The list is a sample of the results.

Target: Trace amine-associated receptor 1 (Homo sapiens) (UniProt Q96RJ0)
Assay: TAAR1 desensitization by agonist hits, confirmation, counter-screen for TAAR1 agonist project, cell-based, fluorescence, tachyphylaxis (AID 651951);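 note: beta-PEA stimulus applied at its EC80; loss of beta-PEA calcium signal after compound pretreatment read as receptor desensitization; 0% = DMSO with beta-PEA at EC80 and 100% = DMSO alone without agonist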
Settings: CHO RD-HGA16 hTAAR1, Fluo-8 calcium, beta-PEA response inhibition; at 3 µM; active compounds read high

Trace amine-associated receptor 1 (Homo sapiens), sequence (Q96RJ0 whole entry, looked up): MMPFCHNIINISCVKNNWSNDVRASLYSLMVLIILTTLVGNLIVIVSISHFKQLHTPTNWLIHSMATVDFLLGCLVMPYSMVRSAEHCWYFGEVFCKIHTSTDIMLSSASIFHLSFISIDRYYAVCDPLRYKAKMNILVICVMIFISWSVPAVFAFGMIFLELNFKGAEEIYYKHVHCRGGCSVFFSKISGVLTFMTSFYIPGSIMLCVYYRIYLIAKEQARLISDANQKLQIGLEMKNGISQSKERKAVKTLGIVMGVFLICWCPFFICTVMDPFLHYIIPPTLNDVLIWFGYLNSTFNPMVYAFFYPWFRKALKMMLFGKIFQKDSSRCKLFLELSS

Row | SMILES | inhibition
1 | c1ccc(CCNC2CCCCCC2)cc1 | 91% (active)
2 | CC(Cc1ccccc1)NC=O (centres undefined) | 78.2% (active)
3 | COc1ccc(Br)cc1CNCCc1cccc(Cl)c1 | 40% (inactive)
4 | Clc1ccc2nc3c(c(-c4ccccc4)c2c1)CNCC3 | 39.3% (inactive)
5 | Cc1cccc(N2C(=O)NC(=O)/C(=C\c3cnn(-c4ccccc4)c3)C2=O)c1 | 54.4% (active)
6 | CCC(=NCCc1ccccc1)c1c(O)n(C2CCCCC2)c(=O)[nH]c1=O | 55.8% (active)
7 | NCC(O)c1ccc(O)cc1 (centres undefined) | 53.1% (active)
8 | CCCCC(=O)N/N=C/c1c(O)n(CC)c(=S)n(CC)c1=O | 88% (active)
9 | O=C1NC(=O)N(Cc2ccco2)C(=O)/C1=C\c1ccc(-c2ccc(F)cc2)o1 | 42.5% (inactive)
